Rows were chosen to be rich in hits. Some 19% of all compounds tested hit in one or more screens of this group.
HT1080NT lethal = kills 2HG-producing HT-1080-NT fibrosarcoma cells; HT-1080-NT fibrosarcoma viability, CellTiter-Glo ATP luminescence, 48 h; Potency, µM (highest dose often 46.1 µM), for the others: top-dose activity, negative = less viability, actives largely listed as cytotoxic; actives 1.6% (n = 360,000);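 note: NT is the 2HG producing partner of a matched IDH1 knockdown line; potency is the fitted concentration of half-maximal effect; 0% = DMSO-treated cells and -100% = media-only wells without cells; nearly all actives have a fitted effect of over 55% in size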
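A 48-hour cytotoxicity screen used HT-1080-NT cells plated 2 hours before compound delivery. ATP-based CellTiter-Glo luminescence measured viability, normalized to DMSO and no-cell controls.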
IL-1B inflam inh = inhibitors of inflammasome signaling (IL-1 beta secretion); actives 4.7% (n = 360,000); activity change, % at 57.5 µM; THP-1 LPS/ATP IL-1B secretion, AlphaLISA, 16 h; hits give low values; in the data active = activity change below about -50%; inconclusive = mostly about -30% to -49%
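THP-1 cells pretreated 1 hr with compounds (up to 57.5 uM final), then stimulated with LPS (250 ng/mL final) plus ATP (1.25 mM final); secreted IL-1B measured by AlphaLISA after 16 hr, decreased signal indicating inhibition.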
TDP1 cell noCPT = qHTS for Inhibitors of human tyrosyl-DNA phosphodiesterase 1 (TDP1): qHTS in cells in absence of CPT; DT40 Tdp1-/- hTDP1 cells, no CPT, ATP luminescence, 48 h; Potency, µM (series often up to 46.2 µM), for inactives: at the top dose activity change, negative = growth inhibition, actives largely listed as inhibitors; actives 15% (n = 420,000); AID 686978, 2013; note: potency is the fitted concentration of half-maximal effect; nearly all actives have a fitted effect of over 55% in size
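DT40 Tdp1-/-;hTDP1 cells, no CPT (DMSO vehicle only), 400 cells/well; compounds pin-transferred; ≥48 hr, 37 °C; CellTiter-Glo 30 min RT dark, luminescence read.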
HT1080 IDH1KD tx = HT-1080 IDH1 knockdown cell toxicity (counter line); HT-1080 IDH1 knockdown viability, ATP luminescence, 48 h; Potency, µM (series often up to 46.1 µM), without a hit: top-dose activity, negative = toxicity, usual class: cytotoxic; actives 2% (n = 360,000);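 note: potency is the fitted concentration of half-maximal effect; 0% = DMSO wells and -100% = cell-free medium wells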
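HT-1080-IDH1KD cells (IDH1 knocked down), 750/well in RPMI with 5% FBS, treated with compound 48 h at 37 degrees C. Viability by CellTiter-Glo luminescence, normalised to DMSO and no-cell wells; concentration-response curves classed.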
DT40 TDP1 CPT = growth inhibition of DT40 Tdp1-/-;hTDP1 cells with camptothecin (screen for TDP1 inhibitors); chicken DT40 Tdp1-/-;hTDP1 cells + 20 nM CPT, ATP luminescence, 48 h; Potency, µM (doses to about 46.2 µM), for inactives: at the highest dose activity change, negative = growth inhibition, most hits filed as inhibitors; actives 12% (n = 420,000); note: potency is the fitted concentration of half-maximal effect; nearly all actives have a fitted effect of over 55% in size
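Chicken DT40 Tdp1-/- cells stably complemented with human TDP1 were seeded at 400 cells/well in medium containing 20 nM camptothecin, exposed to pin-transferred compounds, and grown at 37 °C for at least 48 hr. Viability was read as ATP luminescence.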
Active calls of the source: *; ? = inconclusive; / = no result shown; [ ] = another dose, or the depositor's remark. Unless noted, calls come from the whole dose curve; as a rule, active = well fitted curve in the direction sought with a large enough effect; inconclusive = small, poorly fitted or top-dose-only effect, or another doubt; inactive = no such curve, though single readings can be large; an effect the other way counts as inactive or inconclusive. Unless noted, % is set by controls: 0 for no effect and ±100 for the full control effect.

SMILES	HT1080NT lethal	IL-1B inflam inh	TDP1 cell noCPT	HT1080 IDH1KD tx	DT40 TDP1 CPT
CC(=O)N1CCSc2ccc(S(=O)(=O)Nc3ccccc3C)cc21	-6%	-57*	-45%	-22%	?
CCCCOc1ccc(CC(=O)NOC)cc1	/	/	-11%	/	-3%
CC(C)C(N)C(=O)NC(Cc1c[nH]c2ccccc12)C(=O)O (stereo not drawn)	/	/	-9%	/	-3%
COc1ccc(-n2c(SCC(=O)NCc3ccccc3)nc3c([nH]c4ccccc43)c2=O)cc1	/	/	?	/	18µM*
CC(=O)Nc1ccc([N+](=O)[O-])c(CS(=O)(=O)c2ccc(C)cc2)c1[N+](=O)[O-]	21%	45	23µM*	26%	?
Cc1cc(C(=O)Nc2ccccc2-c2nc(CNC(=O)c3cc4ccccc4cn3)c(C)o2)c(C)o1	/	/	-2%	/	0%[9.04 µM]
COc1ccc(Nc2ccc(S(=O)(=O)N3CCCCC3)cc2[N+](=O)[O-])cc1OC	-4%	0	21µM*	-4%	?
O=c1cc(N2CCN(c3ccccc3Cl)CC2)[nH]c(=O)n1Cc1ccc(F)cc1	?	18	1.5µM*	2.6µM*	4.6µM*
COc1ccc(CC(=O)n2[nH]c(=O)cc(C)c2=O)cc1OC	0%	/	18µM*	-3%	?
COc1ccc(NC(=O)CCn2c(=O)c3cccn3c3ccccc32)cc1	-2%	57	?	-2%	?
COc1ccc(N(CC(=O)NCc2cccc(OC)c2)S(=O)(=O)c2c(C)noc2C)cc1	5%	30	-21%	2%	-21%
CCN(CC(=O)NCc1cccs1)C(=O)COc1ccc(C(C)=O)cc1	3%	0	10%	2%	1%
Cn1c(=O)c2c(nc(CN3CCN(Cc4ccccc4)CC3)n2Cc2cccc(Cl)c2)n(C)c1=O	-19%	-20	16µM*	-10%	23µM*
CCOc1nc(-c2ccccc2)ccc1-c1noc(-c2cccnc2)n1	-5%	17	3.7µM*	1%	-14%
CSc1nc(NNC=O)cc(Oc2ccc(NC(C)=O)cc2)n1	0%	20	-19%	1%	-7%
Cc1cnc(NC(=O)CC2OC(=O)c3ccccc32)s1 (stereo not drawn)	8%	16	-16%	8%	-27%
CC(C)c1nc2ccccc2n1CC(O)COC1CCCCC1 (stereo not drawn)	1%	15	16µM*	0%	?
CCCC(=O)Nc1c(C)nn(C(=O)CCC)c1C	0%	21	1%	2%[9.24 µM]	5%
O=C(CSc1ccc(Cl)cc1)Nc1cccc(-c2nc3ncccc3o2)c1	16%	?	18µM*	-4%	?
COc1ccccc1NC(=O)CN1CCN(CC(=O)Nc2ccc(C)c(F)c2)CC1	5%	-8	16µM*	-14%	16µM*
Cc1c(C(=O)N/N=C/c2c(O)ccc3ccccc23)nnn1-c1nonc1N	?	139	3.7µM*	0.58µM*	5.8µM*
CCSc1nnc2ccc(-c3ccc(OC)c(OC)c3)nn12	-16%	-68*	23µM*	-17%	?
Cc1nn(-c2ccc(N3CCOCC3)nn2)c(C)c1CCC(=O)N1CCN(C)CC1	8%	12	1%	20%	0%
O=C(NC1CCCCC1)C(c1ccco1)N(C(=O)c1csnn1)C1CCCC1 (stereo not drawn)	-3%	0	16µM*	1%	?

Screening results (PubChem BioAssay)
